# Numbering of substitutions follows the chain as printed.
# What was measured:
# Assay in all cases: yeast three-hybrid, YBZ-1, SC-Leu-His + 0.5 mM 3-AT, 4 days
# Settings in all cases: tags: N-Gal4 AD-HA kept; label: inside an RPR1-promoter hybrid RNA with tandem MS2 sites; ssRNA
# PUM1 PUF domain R7-KTE = PUM1 PUF domain R7-KTE (Homo sapiens, UniProt Q14671 828-1176, S1079K;N1080T)
# In short: (§1)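 Each repeat of the Pumilio-1 PUF domain was randomized at its three base-contacting residues, and these libraries were co-expressed from a centromeric plasmid with matching RNA elements in strain YBZ-1. After four days on SC-Leu (input) or SC-Leu-His + 0.5 mM 3-AT (selection), the repeat regions were PCR-amplified and Illumina-sequenced. The interaction score compares variant frequency between input and selection as a log change, computed in log2 with a pseudocount of 1 for absent variants.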
# PUM1 PUF domain R7-EYN = PUM1 PUF domain R7-EYN (Homo sapiens, UniProt Q14671 828-1176, S1079E;N1080Y;E1083N)
# In short: as §1
# PUM1 PUF domain R7-RGN = PUM1 PUF domain R7-RGN (Homo sapiens, UniProt Q14671 828-1176, S1079R;N1080G;E1083N)
# In short: as §1
# PUM1 PUF domain R6-SWD = molecular target: T1, PUM1 PUF domain R6-SWD (Homo sapiens, UniProt Q14671 828-1176, N1043S;Y1044W;Q1047D)
# T1 sequence: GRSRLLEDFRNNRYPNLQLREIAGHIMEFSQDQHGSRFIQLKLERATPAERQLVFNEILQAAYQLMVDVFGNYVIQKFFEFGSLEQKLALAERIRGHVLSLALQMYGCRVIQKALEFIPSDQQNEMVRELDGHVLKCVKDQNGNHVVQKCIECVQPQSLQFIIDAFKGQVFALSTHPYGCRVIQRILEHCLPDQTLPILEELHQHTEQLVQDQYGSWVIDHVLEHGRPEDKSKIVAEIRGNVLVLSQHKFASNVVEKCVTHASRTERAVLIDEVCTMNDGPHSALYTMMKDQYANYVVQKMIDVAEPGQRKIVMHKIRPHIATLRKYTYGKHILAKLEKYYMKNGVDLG
# In short: as §1
# PUM1 PUF domain R3-GPK = PUM1 PUF domain R3-GPK (Homo sapiens, UniProt Q14671 828-1176, C935G;R936P;Q939K)
# In short: as §1
# PUM1 PUF domain R8-MHP = PUM1 PUF domain R8-MHP (Homo sapiens, UniProt Q14671 828-1176, N1122M;Y1123H;Q1126P)
# In short: as §1
# PUM1 PUF domain R8-HFD = PUM1 PUF domain R8-HFD (Homo sapiens, UniProt Q14671 828-1176, N1122H;Y1123F;Q1126D)
# In short: as §1
# PUM1 PUF domain R8-CYP = PUM1 PUF domain R8-CYP (Homo sapiens, UniProt Q14671 828-1176, N1122C;Q1126P)
# In short: as §1
# PUM1 PUF domain R5-FRT = PUM1 PUF domain R5-FRT (Homo sapiens, UniProt Q14671 828-1176, C1007F;Q1011T)
# In short: as §1
# PUM1 PUF domain R5-RAM = PUM1 PUF domain R5-RAM (Homo sapiens, UniProt Q14671 828-1176, C1007R;R1008A;Q1011M)
# In short: as §1
# PUM1 PUF domain R5-NRR = PUM1 PUF domain R5-NRR (Homo sapiens, UniProt Q14671 828-1176, C1007N;Q1011R)
# In short: as §1
# PUM1 PUF domain R1-GHR = PUM1 PUF domain R1-GHR (Homo sapiens, UniProt Q14671 828-1176, S863G;R864H;Q867R)
# In short: as §1
# PUM1 PUF domain R1-KAR = PUM1 PUF domain R1-KAR (Homo sapiens, UniProt Q14671 828-1176, S863K;R864A;Q867R)
# In short: as §1
# PUM1 PUF domain R4-ACC = PUM1 PUF domain R4-ACC (Homo sapiens, UniProt Q14671 828-1176, N971A;H972C;Q975C)
# In short: as §1
# PUM1 PUF domain R6-TFT = molecular target: T2, PUM1 PUF domain R6-TFT (Homo sapiens, UniProt Q14671 828-1176, N1043T;Y1044F;Q1047T)
# T2 sequence: T1 sequence with S216T, W217F, D220T
# In short: as §1
# PUM1 PUF domain R5-FFV = PUM1 PUF domain R5-FFV (Homo sapiens, UniProt Q14671 828-1176, C1007F;R1008F;Q1011V)
# In short: as §1
# PUM1 PUF domain R4-TNG = PUM1 PUF domain R4-TNG (Homo sapiens, UniProt Q14671 828-1176, N971T;H972N;Q975G)
# In short: as §1
# PUM1 PUF domain R4-HRV = PUM1 PUF domain R4-HRV (Homo sapiens, UniProt Q14671 828-1176, N971H;H972R;Q975V)
# In short: as §1
# PUM1 PUF domain R2-VFV = PUM1 PUF domain R2-VFV (Homo sapiens, UniProt Q14671 828-1176, N899V;Y900F;Q903V)
# In short: as §1
sequence,measurement,setting,value
GGCUAGAACUAGUGGAUCCCCCGGCGCCCGGCGGCUCGAGCCCGGGUAAGUCUAAAUAGUCUGCAUGCCGCCGGGCGCCAUGCCUGCAGGUCGACUCUAGAAAACAUG,binding signal,PUM1 PUF domain R7-KTE,2.46 log2 enrichment (interaction score)
same,binding signal,PUM1 PUF domain R7-EYN,3.13 log2 enrichment (interaction score)
same,binding signal,PUM1 PUF domain R7-RGN,3.02 log2 enrichment (interaction score)
GGCUAGAACUAGUGGAUCCCCCGGCGCCCGGCGGCUCGAGCCCGGGUAAGUGGAAAUAGUCUGCAUGCCGCCGGGCGCCAUGCCUGCAGGUCGACUCUAGAAAACAUG,binding signal,PUM1 PUF domain R6-SWD,5.64 log2 enrichment (interaction score)
GGCUAGAACUAGUGGAUCCCCCGGCGCCCGGCGGCUCGAGCCCGGGUAAGUGUAAUUAGUCUGCAUGCCGCCGGGCGCCAUGCCUGCAGGUCGACUCUAGAAAACAUG,binding signal,PUM1 PUF domain R3-GPK,3.25 log2 enrichment (interaction score)
GGCUAGAACUAGUGGAUCCCCCGGCGCCCGGCGGCUCGAGCCCGGGUAAGCGUAAAUAGUCUGCAUGCCGCCGGGCGCCAUGCCUGCAGGUCGACUCUAGAAAACAUG,binding signal,PUM1 PUF domain R8-MHP,2.6 log2 enrichment (interaction score)
same,binding signal,PUM1 PUF domain R8-HFD,2.46 log2 enrichment (interaction score)
same,binding signal,PUM1 PUF domain R8-CYP,4.27 log2 enrichment (interaction score)
GGCUAGAACUAGUGGAUCCCCCGGCGCCCGGCGGCUCGAGCCCGGGUAAGUGUCAAUAGUCUGCAUGCCGCCGGGCGCCAUGCCUGCAGGUCGACUCUAGAAAACAUG,binding signal,PUM1 PUF domain R5-FRT,2.21 log2 enrichment (interaction score)
same,binding signal,PUM1 PUF domain R5-RAM,2.69 log2 enrichment (interaction score)
same,binding signal,PUM1 PUF domain R5-NRR,6.16 log2 enrichment (interaction score)
GGCUAGAACUAGUGGAUCCCCCGGCGCCCGGCGGCUCGAGCCCGGGUAAGUGUUAAUAGUCUGCAUGCCGCCGGGCGCCAUGCCUGCAGGUCGACUCUAGAAAACAUG,binding signal,PUM1 PUF domain R5-FRT,1.56 log2 enrichment (interaction score)
GGCUAGAACUAGUGGAUCCCCCGGCGCCCGGCGGCUCGAGCCCGGGUAAGUGUAAAUUGUCUGCAUGCCGCCGGGCGCCAUGCCUGCAGGUCGACUCUAGAAAACAUG,binding signal,PUM1 PUF domain R1-GHR,1.34 log2 enrichment (interaction score)
same,binding signal,PUM1 PUF domain R1-KAR,6.7 log2 enrichment (interaction score)
GGCUAGAACUAGUGGAUCCCCCGGCGCCCGGCGGCUCGAGCCCGGGUAAGUGUAAAUCGUCUGCAUGCCGCCGGGCGCCAUGCCUGCAGGUCGACUCUAGAAAACAUG,binding signal,PUM1 PUF domain R1-GHR,2.23 log2 enrichment (interaction score)
GGCUAGAACUAGUGGAUCCCCCGGCGCCCGGCGGCUCGAGCCCGGGUAAGUGUAAAUAGUCUGCAUGCCGCCGGGCGCCAUGCCUGCAGGUCGACUCUAGAAAACAUG,binding signal,PUM1 PUF domain R1-KAR,2.23 log2 enrichment (interaction score)
same,binding signal,PUM1 PUF domain R4-ACC,2.56 log2 enrichment (interaction score)
same,binding signal,PUM1 PUF domain R6-TFT,3.71 log2 enrichment (interaction score)
same,binding signal,PUM1 PUF domain R5-FFV,2.23 log2 enrichment (interaction score)
GGCUAGAACUAGUGGAUCCCCCGGCGCCCGGCGGCUCGAGCCCGGGUAAGUGUACAUAGUCUGCAUGCCGCCGGGCGCCAUGCCUGCAGGUCGACUCUAGAAAACAUG,binding signal,PUM1 PUF domain R4-TNG,0.22 log2 enrichment (interaction score)
same,binding signal,PUM1 PUF domain R4-HRV,1.98 log2 enrichment (interaction score)
GGCUAGAACUAGUGGAUCCCCCGGCGCCCGGCGGCUCGAGCCCGGGUAAGUGUAUAUAGUCUGCAUGCCGCCGGGCGCCAUGCCUGCAGGUCGACUCUAGAAAACAUG,binding signal,PUM1 PUF domain R4-TNG,2.66 log2 enrichment (interaction score)
same,binding signal,PUM1 PUF domain R4-HRV,2.89 log2 enrichment (interaction score)
GGCUAGAACUAGUGGAUCCCCCGGCGCCCGGCGGCUCGAGCCCGGGUAAGUGUAAAAAGUCUGCAUGCCGCCGGGCGCCAUGCCUGCAGGUCGACUCUAGAAAACAUG,binding signal,PUM1 PUF domain R2-VFV,5.17 log2 enrichment (interaction score)

# Reference: article PMC8384837, “Expanding the binding specificity for RNA recognition by a PUF domain”
